The results in this text go back to PubChem BioAssay (EPA / NIEHS).

Active and inactive are the calls of the source. Rule for the calls: active = hit-call score of the fitted dose curve at least 0.9, where 1 is the maximum; inactive = score below 0.9.

Assay [1] can be described thus: ATG_E_Box_CIS: Attagene CIS-FACTORIAL HepG2 Assay for human Enhancer Box (E-box) (AID 2282936). Particulars: HepG2 E-box cis-reporter transcription, actives raise or lower the signal. The gist of the method:
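Fluorescent reporter fragments separated by capillary electrophoresis gave the signal; mRNA came from HepG2 cells transfected with cis-element reporters and treated 24 h. Curves fitted bidirectionally relative to DMSO controls.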

The nature of assay [2]: ATG_M_61_CIS: Attagene CIS-FACTORIAL HepG2 Assay for M61 Transcription Factor (Internal Marker) (AID 2282937). The following applies: HepG2 Attagene CIS-FACTORIAL M61 internal marker reporter; actives raise or lower the signal. The gist of the method: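 Multiplexed reporter mRNA assay, HepG2 human hepatoma cells, 24 h treatment. Signal: FAM-labelled, HpaI-digested RT-PCR fragments by CE. Fit: bidirectional, baseline DMSO.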

A short description of assay [3]: ATG_EGR_CIS: Attagene CIS-FACTORIAL HepG2 Assay for human Early Growth Response 1 (EGR1) (AID 2282938). Particulars: HepG2 Attagene CIS-FACTORIAL EGR reporter mRNA; actives raise or lower the signal. The method in brief:
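Multiplexed cis-reporter system in human hepatoma HepG2 cells, transiently transfected. Cells are dosed for 24 h; reporter transcripts are amplified, fluorescently tagged and sized by capillary electrophoresis, with DMSO as negative control.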

Assay [4] in a line: ATG_M_19_CIS: Attagene CIS-FACTORIAL HepG2 Assay for M19 Transcription Factor (Internal Marker) (AID 2282939). The following applies: HepG2 Attagene CIS-FACTORIAL M19 internal marker reporter; actives raise or lower the signal. The method in brief:
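Readout: fluorescent reporter-transcript fragments by capillary electrophoresis after RT-PCR. Human HepG2 liver cells carried transfected MRTU constructs reporting endogenous transcription-factor activity; exposure 24 h. Gain or loss of signal fitted relative to DMSO.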

Assay [5] in a line: ATG_ERE_CIS: Attagene CIS-FACTORIAL HepG2 Assay for Estrogen Response Element (ERE) (AID 2282940). The following applies: HepG2 ERE cis-reporter, Attagene RNA transcript; actives raise or lower the signal. The method in brief:
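Readout: reporter mRNA induction by RT-PCR, FAM-labelled primer extension, HpaI digestion and capillary electrophoresis, 24 h after dosing transfected HepG2 cells. Endogenous transcription factors act on cis-element-regulated reporters. Gain or loss fitted against DMSO.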

Assay [6] is described as follows: ATG_Ets_CIS: Attagene CIS-FACTORIAL HepG2 Assay for human Erythroblast Transformation Specific (ETS) (AID 2282941). Particulars: HepG2 ETS cis-reporter transcription, actives raise or lower the signal. The gist of the method: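 Multiplexed reporter transcript profiling: HepG2, 24 h treatment, total RNA to cDNA, PCR, 6-FAM labelling, HpaI cut, capillary electrophoresis. Gain- or loss-of-signal fitted against DMSO.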

Assay [7] concerns the target Hepatocyte nuclear factor 3-beta (Homo sapiens) (UniProt Q9Y261). Briefly: ATG_FoxA2_CIS: Attagene CIS-FACTORIAL HepG2 Assay for human Forkhead box A2 (FOXA2) (AID 2282942). The following applies: HepG2 cis-reporter transcription factor activity, 24 h; actives raise or lower the signal. The method in brief: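 Multiplexed cis-element reporter assay in transiently transfected HepG2. Twenty-four hours post-dosing, RNA was reverse-transcribed, amplified, FAM-labelled, HpaI-digested and separated by CE. Activity gain or loss relative to DMSO.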

The nature of assay [8]: ATG_FoxO_CIS: Attagene CIS-FACTORIAL HepG2 Assay for human Forkhead box O (FoxO) (AID 2282943). Particulars: HepG2 Attagene cis-reporter, FoxO element, mRNA; actives raise or lower the signal. The method in brief: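 HepG2, transient MRTU transfection (cis element, endogenous TFs). Dose 24 h. TriZol RNA → oligo(dT) RT → PCR → 6-FAM primer extension → HpaI cut → CE. Gain/loss vs DMSO.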

Assay [9] in a line: ATG_GATA_CIS: Attagene CIS-FACTORIAL HepG2 Assay for human GATA Binding Protein (AID 2282944). The following applies: HepG2 GATA cis-element reporter, Attagene multiplex mRNA; actives raise or lower the signal. The gist of the method:
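Read-out: fluorescent reporter mRNA fragments resolved by capillary electrophoresis after RT-PCR. Human liver HepG2 cells carried transiently transfected cis-regulated reporter constructs; chemicals incubated 24 h; gain or loss of signal fitted relative to DMSO.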

Assay [10] is described as follows: ATG_GLI_CIS: Attagene CIS-FACTORIAL HepG2 Assay for human Zinc Finger Protein GLI1 (AID 2282945). Particulars: HepG2, Attagene cis-factorial reporter mRNA, GLI element; actives raise or lower the signal. The method in brief: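 Bidirectional curve fits relative to DMSO, using reporter mRNA levels from RT-PCR plus capillary electrophoresis. Cells were HepG2 transiently carrying cis-regulated reporter constructs, harvested 24 h after dosing.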

Chain of Hepatocyte nuclear factor 3-beta (Homo sapiens) (Q9Y261 whole entry, looked up): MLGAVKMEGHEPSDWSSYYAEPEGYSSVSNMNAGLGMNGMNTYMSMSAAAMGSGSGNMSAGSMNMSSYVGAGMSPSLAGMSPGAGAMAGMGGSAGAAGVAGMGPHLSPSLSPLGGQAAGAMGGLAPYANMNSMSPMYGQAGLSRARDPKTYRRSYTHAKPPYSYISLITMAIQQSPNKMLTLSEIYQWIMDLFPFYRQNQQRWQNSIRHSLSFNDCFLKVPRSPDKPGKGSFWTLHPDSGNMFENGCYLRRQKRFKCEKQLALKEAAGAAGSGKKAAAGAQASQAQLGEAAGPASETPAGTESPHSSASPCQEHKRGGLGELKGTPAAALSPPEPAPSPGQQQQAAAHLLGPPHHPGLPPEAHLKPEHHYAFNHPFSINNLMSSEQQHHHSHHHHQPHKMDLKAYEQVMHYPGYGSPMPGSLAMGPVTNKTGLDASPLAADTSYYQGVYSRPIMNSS

As for `CCCCCCCCC(=O)NCc1ccc(O)c(OC)c1`, the result in [1], in assay [2], in assay [3], in assay [4], in assay [5] and in assay [6] was inactive. In addition, the result in assay [7], in assay [8], in [9] and in [10] was inactive.

On to `CCOP(=S)(OCC)SCSP(=S)(OCC)OCC`, for which the result in assay [1], in [2], in assay [3], in assay [4], in assay [6] and in assay [7] was inactive. The outcome in assay [8], in assay [9] and in assay [10] was inactive. Besides, the AC50 (commonly the concentration at which the activity in the assay is half-maximal) in assay [5] was 6.47 µM (active).

As for `NNC(=S)NN`, the result in assay [1], in assay [2], in [3], in assay [4], in assay [5] and in [6] was inactive. For the same compound, the call in assay [7], in assay [8], in [9] and in assay [10] was inactive.

With `CC1(C)CCC(Cc2ccc(Cl)cc2)C1(O)Cn1cncn1` (stereo not given), the result in [1], in assay [2], in [3], in assay [4], in [6] and in [7] was inactive. Further, the compound was called inactive in assay [8], in assay [9] and in assay [10]. The AC50 in [5] is 7.52 µM (active).

Consider `ClC(Cl)=C(Cl)C(Cl)=C(Cl)Cl`, for which the outcome in assay [1], in [2], in assay [4], in [5], in assay [6] and in [7] was inactive. The compound was called inactive in assay [9]. For the same compound, the AC50 in assay [3] is 131 µM (active); in [8], 180 µM (active); in assay [10], 158 µM (active).

For the compound `N#Cc1ccccn1`, the result in [1], in [2], in [3], in assay [4], in assay [5] and in assay [6] was inactive. Further, the compound was classed as inactive in assay [7], in assay [8], in assay [9] and in [10].

As to `CC1(C)Cc2cccc(O)c2O1`, the result in [1], in assay [2], in [3], in [4], in assay [5] and in [6] was inactive. Further, the compound was classed as inactive in [7], in [8], in [9] and in [10].

As for `c1cc[c]([Hg][c]2ccccc2)cc1`, the result in [1], in assay [2], in assay [4], in assay [5], in assay [6] and in assay [7] was inactive. Besides, the compound was called inactive in assay [8], in [9] and in [10]. For the same compound, in assay [3], the AC50 was 26.4 µM (active).

For the compound `ClC1=C(Cl)[C@]2(Cl)[C@@H]3[C@@H](Cl)[C@@H](Cl)C[C@@H]3[C@@]1(Cl)C2(Cl)Cl`, the result in assay [1], in [2], in [3], in [4], in assay [5] and in [6] was inactive. The call in [7], in assay [8], in assay [9] and in [10] was inactive.

Turning to `O=[N+]([O-])c1ccc2c3c(cccc13)CC2`, the result in assay [1], in assay [2], in [3], in assay [4], in assay [5] and in assay [6] was inactive. The call in assay [7], in assay [8], in assay [9] and in assay [10] was inactive.

For the compound `Nc1ncc([N+](=O)[O-])s1`, the outcome in [1], in [2], in assay [3], in [4], in assay [5] and in assay [6] was inactive. Besides, the compound was called inactive in [7], in assay [8], in assay [9] and in [10].

As for `CCC(C)c1cccc(C(C)CC)c1O` (stereo not given), the outcome in assay [1], in assay [2], in [3], in assay [4], in assay [5] and in assay [6] was inactive. Also, the result in [7], in assay [8], in assay [9] and in assay [10] was inactive.

Regarding `CC(Br)C(=O)O` (stereo not given), the outcome in [1], in assay [2], in assay [3], in [4], in assay [5] and in assay [6] was inactive. For the same compound, the call in assay [7], in assay [8], in [9] and in assay [10] was inactive.

With `COS(=O)(=O)c1ccc(C)cc1`, the outcome in assay [1], in [2], in [3], in assay [4], in assay [5] and in assay [6] was inactive. In addition, the compound was called inactive in [7], in assay [8], in assay [9] and in assay [10].

As for `CCC[CH2][Sn]([CH2]CCC)([CH2]CCC)[O]C(=O)c1ccccc1`, the outcome in assay [1], in assay [2], in [3], in [4], in assay [6] and in assay [7] was inactive. Further, the compound was classed as inactive in assay [8], in assay [9] and in assay [10]. Besides, in assay [5], the half-maximal activity concentration (AC50) was 0.0334 µM (active).

As for `Cl/C=C/Cl`, the result in assay [1], in [2], in [3], in assay [4], in assay [5] and in assay [6] was inactive. Also, the compound was called inactive in assay [7], in assay [8], in [9] and in [10].

For the compound `O=C(NCO)NCO`, the outcome in assay [1], in [2], in assay [3], in assay [4], in [6] and in [7] was inactive. For the same compound, the outcome in assay [8], in assay [9] and in assay [10] was inactive. Besides, the AC50 in assay [5] is 54.5 µM (active).

As to `O=C(O)Cc1ccccc1`, the outcome in assay [1], in assay [2], in [3], in assay [4], in assay [5] and in [6] was inactive. The call in [7], in assay [8], in assay [9] and in [10] was inactive.

`CCOP(=S)(OCC)Oc1nc(Cl)c(Cl)cc1Cl`: the result in [1], in [2], in assay [3], in assay [4], in assay [6] and in [7] was inactive. Moreover, the compound was classed as inactive in [8] and in [9]. Besides, the values for the AC50 in assay [5] and in assay [10] were 27.5 µM (active) and 71.9 µM (active), respectively.

With `ClC1(Cl)C2(Cl)C3(Cl)C4(Cl)C(Cl)(Cl)C5(Cl)C3(Cl)C1(Cl)C5(Cl)C24Cl` (stereo not given), the outcome in assay [1], in assay [2], in assay [3], in assay [4], in assay [5] and in [6] was inactive. For the same compound, the call in [7], in [8], in assay [9] and in assay [10] was inactive.

For the compound `COC(=O)c1sccc1S(=O)(=O)NC(=O)Nc1nc(C)nc(OC)n1`, the outcome in [1], in assay [2], in assay [3], in [4], in [6] and in assay [7] was inactive. Further, the result in [8], in [9] and in assay [10] was inactive. Further, in [5], the AC50 is 47.4 µM (active).

In the case of `Cc1cc(=O)[nH]o1`, the outcome in assay [1], in assay [2], in assay [3], in assay [4], in assay [5] and in [6] was inactive. Also, the outcome in [7], in assay [8], in assay [9] and in assay [10] was inactive.

As to `CCC(=O)C(CC(C)N(C)C)(c1ccccc1)c1ccccc1` (stereo not given), the AC50 in assay [1] is 48.8 µM (active). Also, the outcome in assay [2], in assay [3], in assay [4], in assay [5], in [6] and in [7] was inactive. Also, the compound was classed as inactive in assay [8], in assay [9] and in assay [10].

Take `CCCCCCCCCl`: the outcome in assay [1], in assay [2], in [3], in [4], in assay [5] and in assay [6] was inactive. Moreover, the compound was classed as inactive in [7], in assay [8], in [9] and in assay [10].
